The text below walks through data of PubChem BioAssay (NCI).

About 83,000 compounds went through this panel and 20% of them were active in at least one assay; those are over-represented in the sample as a whole.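 Activity criterion: percent growth below 10, measured after cells in 96-well plates were exposed to a single compound concentration for 48 hours.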 Values without a mark were called inactive. Activity calls are given as the source filed them.

Among the test systems are HT29 colon; SNB-75 CNS; SNB-19 CNS; U251 CNS; PC-3 prostate; SK-MEL-5 melanoma; UACC-62 melanoma; SK-MEL-28 melanoma; LOX IMVI melanoma.
What all share (test): NCI-60 one-dose screen, 48 h (100 = growth as untreated, 0 = no growth, -100 = all killed)
Common to all, as to settings: 10 µM unless noted

Regarding `CN(C)c1nc(-c2cccs2)n2nc(-c3ccco3)cc2n1`, the growth with HT29 colon is 93.4%; in the assay with SNB-75 CNS it was 86.5%; with SNB-19 CNS it was 102%; with U251 CNS it was 93.6%; with PC-3 prostate it was 91.2%; in the assay with SK-MEL-5 melanoma it was 94.1%. The values for the growth with UACC-62 melanoma and in the assay on SK-MEL-28 melanoma were 89.7% and 117%, respectively.

As for `CCCCCCCCCCCCCCCCCC(=O)[O][Sn]([CH2]CCC)([CH2]CCC)[CH2]CCC`, the growth in the assay on HT29 colon was -52.2% (active); in the assay on SNB-75 CNS it was -96.8% (active); in the assay on SNB-19 CNS it was -70.9% (active); in the assay with U251 CNS, -89.3% (active); in the assay with PC-3 prostate, -69.3% (active); with SK-MEL-5 melanoma, -99.9% (active). Moreover, the growth with UACC-62 melanoma is -60.6% (active); in the assay with LOX IMVI melanoma, -92.7% (active); in the assay with SK-MEL-28 melanoma, -94.8% (active).

On to `O=C1Nc2ccc(Br)cc2/C1=N/c1nc(-c2ccccc2)cs1`, for which the growth in the assay on HT29 colon was 91.7%; in the assay on SNB-75 CNS, 79%; in the assay on SNB-19 CNS, 96.2%; in the assay on U251 CNS, 92.9%; in the assay on PC-3 prostate it was 62.3%; with SK-MEL-5 melanoma, 77.5%. Moreover, the growth in the assay with UACC-62 melanoma is 80.5%; in the assay on LOX IMVI melanoma, 92%; with SK-MEL-28 melanoma it was 95%.

With `NS(=O)(=O)c1ccc(CCn2c(SCC(=O)N/N=C/c3cc4ccccc4[nH]3)nc3ccccc3c2=O)cc1`, the growth was 39.2% with HT29 colon; 80% in the assay with SNB-75 CNS; 58.6% in the assay with SNB-19 CNS; 30.6% in the assay with U251 CNS; 40.2% in the assay on PC-3 prostate; 31.9% in the assay on SK-MEL-5 melanoma. In addition, the figures for the growth in the assay on UACC-62 melanoma, in the assay with LOX IMVI melanoma and in the assay on SK-MEL-28 melanoma were 53.3%, 49.1% and 88.3%, respectively.

Regarding `CN(C)CC(=O)c1ccc2cc(Br)c3ccccc3c2c1`, the growth is 9.4% (active) in the assay with HT29 colon; 83.7% with SNB-75 CNS; 69.7% in the assay with SNB-19 CNS; 53.3% in the assay on U251 CNS; 57.2% in the assay with PC-3 prostate; 83% in the assay on SK-MEL-5 melanoma. Besides, the values for the growth in the assay on UACC-62 melanoma, with LOX IMVI melanoma and in the assay on SK-MEL-28 melanoma were 79.1%, 43.6% and 99.1%, respectively.

Consider `CN(C)c1ccc(C2(Cl)c3ccccc3N(C)c3ccccc32)cc1`, for which the growth in the assay on HT29 colon is 12.1%; with SNB-75 CNS, 71.2%; in the assay with SNB-19 CNS, 45.5%; in the assay with PC-3 prostate it was 7.45% (active); in the assay on SK-MEL-5 melanoma it was 79.9%; in the assay with UACC-62 melanoma, 35.2%. The growth in the assay with LOX IMVI melanoma was 27.6%; in the assay with SK-MEL-28 melanoma it was 52.4%.

For `CCOC(=O)CCN(CCC(=O)OCC)c1ccccc1`, the growth in the assay with HT29 colon is 99.7%; with SNB-75 CNS it was 93.9%; in the assay with SNB-19 CNS it was 104%; in the assay on U251 CNS, 92.5%; with PC-3 prostate it was 93%; in the assay on SK-MEL-5 melanoma it was 96.4%. Besides, the growth is 99.4% with UACC-62 melanoma, 95.8% in the assay with LOX IMVI melanoma and 117% in the assay with SK-MEL-28 melanoma.

For `O=C(Nc1ccc(-n2ccc3c(NC(=O)c4ccccc4)nccc32)cc1)c1ccc(N2CCOCC2)c(C(F)(F)F)c1`, the growth with HT29 colon is 2.44% (active); in the assay on SNB-75 CNS it was 23.5%; with SNB-19 CNS it was 44.6%; in the assay with U251 CNS, 14.4%; with PC-3 prostate it was 35.7%; in the assay on SK-MEL-5 melanoma, 23.7%. Moreover, the growth with UACC-62 melanoma is 49.4%; in the assay on LOX IMVI melanoma, 13.4%; in the assay on SK-MEL-28 melanoma it was 25.3%.

In the case of `CCN(CC)CCNC(=O)C(F)(F)C(F)(F)C(F)(F)F`, the growth with HT29 colon is 115%; in the assay with SNB-75 CNS it was 97.2%; with SNB-19 CNS, 116%; in the assay on U251 CNS, 104%; in the assay on PC-3 prostate, 96%; with SK-MEL-5 melanoma, 105%. Moreover, the results for the growth in the assay on UACC-62 melanoma, in the assay on LOX IMVI melanoma and in the assay with SK-MEL-28 melanoma were 107%, 104% and 115%, respectively.

Turning to `CCOC(=O)C#Cc1c(C(=O)OCC)nnn1[C@@H]1O[C@H](COC(C)=O)[C@@H](OC(C)=O)[C@H]1OC(C)=O`, the growth in the assay on HT29 colon is 88.9%; in the assay on SNB-75 CNS it was 95.5%; with SNB-19 CNS it was 93%; in the assay on U251 CNS, 100%; in the assay with PC-3 prostate, 102%; in the assay on SK-MEL-5 melanoma, 96.6%. Moreover, the growth is 93.1% in the assay with UACC-62 melanoma, 85.8% with LOX IMVI melanoma and 107% with SK-MEL-28 melanoma.

Regarding `COc1ccc2nc(-c3ccc(-c4noc(-c5ccc(Cl)cc5)n4)cc3)[nH]c2c1`, the growth with HT29 colon is 82%; in the assay on SNB-75 CNS it was 31.8%; in the assay with SNB-19 CNS, 95.6%; in the assay on U251 CNS, 78.2%; with PC-3 prostate it was 67.1%; with SK-MEL-5 melanoma, 78.8%. Further, the growth was 58.3% with UACC-62 melanoma, 57.3% in the assay on LOX IMVI melanoma and 79.7% in the assay on SK-MEL-28 melanoma.

`O=C(Nc1ccc([N+](=O)[O-])cc1)c1cc2ccccc2cc1O`: the growth is 24.4% in the assay on HT29 colon; -6.38% (active) in the assay on SNB-75 CNS; 23.7% with SNB-19 CNS; 2.66% (active) in the assay on U251 CNS; -11.2% (active) with PC-3 prostate; -86.8% (active) in the assay on SK-MEL-5 melanoma. The growth in the assay with UACC-62 melanoma is -28.8% (active); with LOX IMVI melanoma, -1.01% (active); in the assay on SK-MEL-28 melanoma it was 7.4% (active).

For the compound `NC(=O)N/N=C\c1ccc([N+](=O)[O-])o1`, the growth in the assay on HT29 colon is 111%; in the assay with SNB-75 CNS it was 84.3%; in the assay on SNB-19 CNS it was 113%; in the assay with U251 CNS, 93%; in the assay with PC-3 prostate, 85.2%; in the assay on SK-MEL-5 melanoma it was 107%. The results for the growth in the assay with UACC-62 melanoma, in the assay with LOX IMVI melanoma and in the assay with SK-MEL-28 melanoma were 103%, 91.5% and 106%, respectively.

For the compound `O=C(CC(=O)c1ccccc1F)Nc1ccc([N+](=O)[O-])cc1`, the growth was 91.8% in the assay on HT29 colon; 79.1% in the assay with SNB-75 CNS; 96.9% in the assay on SNB-19 CNS; 94.7% in the assay on U251 CNS; 98.3% with PC-3 prostate; 86.4% in the assay with SK-MEL-5 melanoma. Besides, the values for the growth with UACC-62 melanoma, in the assay with LOX IMVI melanoma and in the assay with SK-MEL-28 melanoma were 80.1%, 99.7% and 100%, respectively.

Consider `ClC1(Cl)C2CCCCCCC21` (centres undefined), for which the growth with HT29 colon was 97.5%; with SNB-75 CNS it was 97.2%; in the assay with SNB-19 CNS, 99.6%; with U251 CNS, 109%; in the assay on PC-3 prostate, 98.7%; in the assay on SK-MEL-5 melanoma it was 110%. Besides, the growth is 103% in the assay on UACC-62 melanoma, 108% in the assay with LOX IMVI melanoma and 107% with SK-MEL-28 melanoma.

On to `CCOC(=O)c1ccc(NC(=O)CSC(N)=O)cc1`, for which the growth was 126% in the assay on HT29 colon; 149% in the assay on SNB-75 CNS; 91.1% with SNB-19 CNS; 94.1% with U251 CNS; 85.6% in the assay on PC-3 prostate; 103% with SK-MEL-5 melanoma. Besides, the growth with UACC-62 melanoma is 96.8%; with LOX IMVI melanoma, 85.7%; with SK-MEL-28 melanoma, 128%.

Turning to `CCN(CC)CCCC(C)Nc1c(-c2ccccc2)cnc2cc(Cl)ccc12` (centres undefined), the growth in the assay on HT29 colon is -33.5% (active); with SNB-75 CNS, 132%; with SNB-19 CNS, 101%; with U251 CNS, 58.1%; in the assay with PC-3 prostate, 64.5%; in the assay with SK-MEL-5 melanoma, 55.3%. The figures for the growth with UACC-62 melanoma, in the assay on LOX IMVI melanoma and in the assay on SK-MEL-28 melanoma were 97.2%, 19.2% and 15.3%, respectively.

For `COc1cc(C2CC(=O)Nc3c2cnn3C)cc(OC)c1OC` (centres undefined), the growth in the assay on HT29 colon was 105%; in the assay with SNB-75 CNS, 92%; in the assay with SNB-19 CNS it was 108%; with U251 CNS, 100%; with PC-3 prostate it was 108%; in the assay with SK-MEL-5 melanoma, 105%. Further, the growth is 106% in the assay on UACC-62 melanoma, 106% with LOX IMVI melanoma and 119% in the assay on SK-MEL-28 melanoma.

With `COc1ccc(/C=C(\C#N)c2cc(OC)c(OC)c(OC)c2)cc1`, the growth is 6.29% (active) in the assay with HT29 colon; 30.3% in the assay on SNB-75 CNS; 43% in the assay on SNB-19 CNS; 15.4% in the assay with U251 CNS; 28% in the assay on PC-3 prostate; -37.4% (active) in the assay with SK-MEL-5 melanoma. Further, the growth is 36.2% in the assay on UACC-62 melanoma, 27% in the assay with LOX IMVI melanoma and 56.6% in the assay on SK-MEL-28 melanoma.
